This note sets out measurements from PubChem BioAssay AID778 (Sanford-Burnham Center for Chemical Genomics, 2007).

The whole screen tested about 96,000 compounds, of which about 20,000 (21%) were called active. Only a sample is shown. Values without a mark were called inactive.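 Rule for the calls: active = CYP2C19 inhibition above a set limit at 5 µM in the primary screen (cut at about 50% in these data); inactive = the rest.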

In general, inhibition refers to the drop in the measured response relative to a control, in per cent.

This test deals with Cytochrome P450 2C19 (Homo sapiens) (UniProt P33261). The test is described as follows: blockers of cytochrome P450 2C19 activity – biochemical, luminescence, ADME assay, primary screen (AID 778).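 Note: plate controls were negative control wells for no effect and 2.5 mM tranylcypromine positive control for full effect.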 Particulars: CYP2C19 Supersomes, luciferin-H EGE luminescence, 30 min; at 5 µM; active compounds read high.
Cytochrome P450 2C19 (Homo sapiens), sequence (P33261 whole entry, looked up): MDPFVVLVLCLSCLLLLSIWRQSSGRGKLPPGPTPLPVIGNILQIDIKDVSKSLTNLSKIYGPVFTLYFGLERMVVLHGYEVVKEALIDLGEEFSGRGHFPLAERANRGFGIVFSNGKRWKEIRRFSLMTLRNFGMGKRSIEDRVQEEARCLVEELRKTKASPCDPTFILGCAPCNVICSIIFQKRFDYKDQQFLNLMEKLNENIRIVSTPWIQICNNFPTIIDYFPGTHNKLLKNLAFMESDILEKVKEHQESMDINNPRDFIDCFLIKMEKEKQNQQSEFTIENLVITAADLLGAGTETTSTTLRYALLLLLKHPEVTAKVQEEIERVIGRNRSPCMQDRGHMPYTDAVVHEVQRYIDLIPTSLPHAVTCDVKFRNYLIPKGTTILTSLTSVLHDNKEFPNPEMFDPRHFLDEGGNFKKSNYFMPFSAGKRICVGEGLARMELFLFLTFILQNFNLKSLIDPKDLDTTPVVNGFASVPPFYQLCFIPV
Take `Cc1ccc(S(=O)(=O)NCc2csc(C)n2)c(C)c1`: the inhibition is 13.3%.
In the case of `O=C(COC(=O)C12CC3CC(CC(C3)C1)C2)NCc1ccco1`, the inhibition is 35.7%.
Turning to `CC(=O)Nc1cccc2c1[n+]([O-])c(C)c(C)[n+]2[O-]`, the inhibition was 5%.
The result for `CC(C)OCCCNc1ncnc2c1[nH]c1ccc(F)cc12` reads 31.8%; that for `Cc1cc(=O)oc2cc(NC(=O)C3CC(=O)N(Cc4ccccc4)C3)ccc12` (configuration not stated), 52.5% (active).
Take `Cc1ccc(-c2csc(NC(=O)Cc3cccs3)n2)cc1C`: the inhibition was 10%.
Regarding `CN(C)Cc1c(O)ccc2occ(C(O)c3ccccc3)c12` (configuration not stated), the inhibition was 70.5% (active).
On to `Cc1ccc(NC(=O)CN(C)S(=O)(=O)c2cnc[nH]2)cc1C`, for which the inhibition is 88.7% (active).
Next, `O=c1nc2s/c(=C\c3ccco3)c(=O)n2nc1Cc1ccccc1`: -5.5%; `COc1ccc(C(=O)NC(=S)NNC(=O)CCc2ccccc2)cc1`: -0.6%; `COc1ccc(C2C3=C(OC(C)=O)c4ccccc4C3=Nc3c2c(=O)n(C)c(=O)n3C)cc1` (configuration not stated): -6.9%.
Next, `CC(C)OC(=O)c1cc(NC(=O)C2C3CCC(O3)C2C(=O)O)cc(C(=O)OC(C)C)c1` (configuration not stated): 77.9% (active).
On to `Cc1nnc(NC(=O)Cn2c(=O)sc3ccccc32)s1`, for which the inhibition was 47.6%.
Next, `Oc1c(C(c2ccccn2)N2CCOCC2)ccc2cccnc12` (configuration not stated): -8.6%; `N=c1oc2ccccc2cc1C(=O)N/N=C/c1ccccc1`: 31.7%; `CSc1nnc(CNC(=O)c2ccccc2)n1-c1ccc(F)cc1`: -4.4%.
Next, `COC(=O)c1cn(CC(=O)NCc2cccs2)c2ccccc12`: 71.1% (active); `Cc1cc(OC(=O)c2c(Cl)cccc2Cl)nc(C)n1`: -6.5%; `CC(C)CNC(=O)CC(c1ccccc1)c1c(O)ccc2ccccc12` (configuration not stated): 58.9% (active).
Next, `Cn1c(=NC(=O)CSCC(=O)N2CCOCC2)sc2ccccc21`: 46.6%.
As to `CC(C)C(=O)NC(=S)Nc1ccccc1F`, the inhibition is 25.4%.
The result for `COC(=O)Cc1csc(Nc2c(C)n(C)n(-c3ccccc3)c2=O)n1` reads -4.9%.
Next, `CCN(CC(=O)NC(C)C)C(=O)CCNC(=O)c1ccc(Cl)cc1`: 10.5%; `Cc1cc(C)c2c(n1)nn1c(-n3ccnc3)cc(C)nc21`: 4.7%; `CCCc1cc(=O)n2[nH]c(SCc3ccccc3)nc2n1`: 1.2%.
The result for `COC(=O)c1c(C)c(C)nc(N)c1C#N` reads -7.3%.
On to `COc1ccccc1N1CCN(C(=O)c2cc(-c3ccc(Br)cc3)on2)CC1`, for which the inhibition was -2.9%.
